The results in this text go back to the supplement of paper PMC6555819.

This assay has as its system PXR:RXRa (NR concentration 270 nM, RXRa partner concentration 90 nM). The experiment in a line: PBM binding z-score (relative to random genomic background probes); higher = stronger binding; sequences stand for … in GC…GCGATTGACAGCGTAGAATGAAGG
The essentials: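 Custom Agilent 4×180K protein-binding microarrays carried double-stranded probes, each with a 34-nt variable region. These regions held direct-repeat seeds, single-nucleotide variants, half-site ablations and random human genomic background sequences. Ligand-free nuclear receptor dimers were incubated on the arrays for 1 h, antibodies against each partner (one per run) detected binding, and scanned fluorescence was regression-normalized. Binding z-scores take the random background probes as reference.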
In turn, TGAATGAGGTTAAAGATCTGGGAACGTGGCGTCG gave a PBM binding z-score of 1.19.

As for CTCGCAAGGTCGGTTGAGGTGAGTATACGGATAA, the PBM binding z-score is 1.73.

Take CCACACAGGTGAAAGGTAACTCAGTCTGGTACGC: the PBM binding z-score was 1.22.

Take CCTACTGCGCCAAGGTCATTGATCAGTCAAAGCA: the PBM binding z-score worked out at 3.85.

In turn, TCTATTAGTTGAAGTGCAACCGACGAGTCCGTTT yielded a PBM binding z-score of 0.982.

AGAACGAGGGCAATGAGTAGATAGCACGGGTGGC: the PBM binding z-score was found to be 0.323.

Turning to TTGCCAAGGTGAAGGTCGTTGATCCCTCTGTAGA, the PBM binding z-score was 1.21.

TCTAGTTGGTCACGGAGGTCACACACGACGGGTA: the PBM binding z-score came out at 4.41.

As to ACAGACAGGTTAGTGAAGGTAACTCAGCTGGACG, the PBM binding z-score is -0.0921.

Take GCGATTGGGGCAAAGCAGGTTACCATAAGGTTGG: the PBM binding z-score was determined as 0.707.

ATCTCTAGGTAAGACTCCGTTCAGTGAAGAACGC returned a PBM binding z-score of 0.0673.

Consider CCGACTGGGCCACGAAAGGTCATTGATTCAGTGA, for which the PBM binding z-score was 5.17.

Consider AATACAGGGTCATTGTAGGCCAGAGTACGCACAG, for which the PBM binding z-score is 4.83.

The sequence TTACCAAGGTGAGCTGAGGTCGTGGATCCAACTC showed a PBM binding z-score of 3.77.

On to TCTATTAGTTGATTAGGGCAACCGCAACAGCGGA, for which the PBM binding z-score was 0.281.

Sequence AGTCAAAGTTCATCTAGGTAACCTAAGATATGCT registered a PBM binding z-score of 5.34.

With TCAGACAGGTGAAGGTAACGCAGGTACGCAGTCG, the PBM binding z-score worked out at 0.411.

The sequence AGAATGAGGTTATATGTAGATCAGGGAAGAAAGT registered a PBM binding z-score of 1.2.

In turn, GCTCGGAGGACAAGGTCAGAGATTTGTCCGTAGA displayed a PBM binding z-score of 1.24.

TCTGCTAGGTCAGTTGGTCAGGTAACGAGCTGCC had a PBM binding z-score of 0.0993.

Consider CCTCGGAGGACTACAGGAGGTCAGAGCTGCCAGA, for which the PBM binding z-score stood at 2.04.

For the sequence GGAACGACGGCAAGTTGATAGCAGAGTTTGATGG, the PBM binding z-score is -0.547.

ATCTCTAGGTAAAGATAGTTCTGTGAATGCAAAT: the PBM binding z-score amounted to 0.067.

For CGTCCAGGGTCAGAGAGGTCAGTGAATGCCGAGT, the PBM binding z-score worked out at 6.01.

For the sequence TCTAGTTGGTCACGGAGGTCACACCCGACGGGTA, the PBM binding z-score worked out at 4.15.

Sequence TCATATAGGTAAATGCTAAGTGAAAGTCCGATCT showed a PBM binding z-score of 0.632.

Regarding TCTGCTAGGTCAGCTGGTCAGCTAACGAGCTGCC, the PBM binding z-score came out at 0.279.

As for CTACCAAGGTGAACAAGGGCGTTGATTACTATTC, the PBM binding z-score worked out at 0.993.

AGTCAAAGTTCAAGACGAGGTAACGTAAAGCACG came in with a PBM binding z-score of 4.49.

Sequence GCTGCTAGGTCAGGTTGATCAGCTAACGGGTACG returned a PBM binding z-score of 0.316.

On to CCTTACGGGTCAAGGTTTTAGCACGGGTGGTACG, for which the PBM binding z-score turned out to be 2.95.

TGAATGAGGTTATGAGATCAGGGAACGTTGCAAA gave a PBM binding z-score of 0.684.

Regarding AGAACGAGGGCACGCTGAGTTCATAGCAGAGTAG, the PBM binding z-score worked out at 5.94.

As for AGTCAAAGTTCACTAGGTAACCTAAGATTCAGCT, the PBM binding z-score came to 4.37.

GTACCAAGGTGAATAGGTCGTGGATGAGTAGGCG showed a PBM binding z-score of 0.978.

CTCCAAAGGTCGTGCTCAGGTGAGTATACCAAAC came in with a PBM binding z-score of 3.53.

The sequence TGATATAGGTAAACAGGTGAAAGTCCGTAAGTTA showed a PBM binding z-score of 0.29.

Consider TCTATTAGTAGATTAGGGCAACCGAAACAGCGGA, for which the PBM binding z-score worked out at 0.229.

CGTCCAAGGTCATAGGAGGTCAGTGAGGACAGAT had a PBM binding z-score of 6.88.

The sequence TCTCGGAGGACACGGAAGGTCAGAGCTCGACATC had a PBM binding z-score of 2.53.
